High-throughput results deposited in PubChem by several laboratories.
SMARCA2 act: activators of SMARCA2 function. MG213 cells, MMTV-luciferase reporter, dexamethasone, overnight. activation, % at 9.1 µM. hit rate 1% among 370,000. AID 652017; in the data active = activation above about 7.8%;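 note: 0% = vehicle wells and 100% = reference activator wells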
HSF1 inhib: HSF1 inhibition; NIH3T3-HGL HSE-luciferase, MG132-induced, luminescence 8 h; active compounds read low; AID 2098; activity change, negative = inhibition, % at 7.5 µM (by protocol); hit rate 0.77% among 300,000;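 active = more than half of replicate wells show activity change below -50%, luminescence cut by over half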;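 note: luciferase reports HSF-1 transcriptional activity via heat shock element; 0% = median of DMSO wells and -100% = zero luminescence signal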
HSP90 refold inh: inhibitors of HSP90 luciferase refolding in rabbit reticulocyte lysate; hit rate 0.91% among 290,000; luciferase refolding luminescence, 3 h; AID 1789; inhibition, % at 5.6 µM;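 active = inhibition above the screen-wide mean plus 3 SD, computed separately per campaign, cut at about 16% in these data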;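 note: 0% = DMSO wells and 100% = 60 µM geldanamycin wells; inhibitors lower the luminescence because luciferase stays unfolded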
AI-2 QS modul: modulates the Vibrio harveyi AI-2 quorum sensing system; hit rate 0.4% among 300,000; activity change, % at 7.5 µM; AID 2094; Vibrio harveyi JMH597 AI-2 luminescence/OD600 ratio, 9 h; active compounds read low; strain lacks LuxN and CqsS sensors; 0 = neutral-control median; in the data active = activity change below about -75%, passing the limit was not always enough;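 note: luminescence divided by OD600 gain over 9 h not by final OD600 alone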
FXN GAA850 act: frataxin GAA850 promoter activation; HEK293 lucGAA850 FXN promoter luciferase reporter, 24 h; percent of 10 µM SAHA response; hit rate 0.56% among 360,000; activation, % at 6 µM;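 active = activation above the average of all compounds screened plus 3 SD, cutoff fixed separately per campaign, cut at about 7.5% in these data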;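 note: 0% = DMSO wells and 100% = 10 µM SAHA wells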
PG9 binder: PG9 antibody binding by small molecule; TR-FRET gp120-PG9 antibody binding; inhibition, % at 6.7 µM; hit rate 0.43% among 360,000; in the data active = inhibition above about 8.5%
* marks the source's active call; other numbers are inactive results. The list is not random: actives were taken first. Their share in the collection is about 3.4%.

For NC1CCN(c2c(F)cc3c(=O)c(C(=O)O)cn(C4CC4)c3c2Cl)C1 (stereo unspecified) the results were SMARCA2 act 1, HSF1 inhib -2, HSP90 refold inh 3, AI-2 QS modul -88*, FXN GAA850 act 0 and PG9 binder 0.
Cc1cccn2c(=O)c3cc(C(=O)NCCN4CCOCC4)c(=N)n(CCCN4CCOCC4)c3nc12 was read as SMARCA2 act -2, HSF1 inhib 0, HSP90 refold inh 4, AI-2 QS modul -4, FXN GAA850 act 0 and PG9 binder 1.
C[C@@H]1CCN(C2CC2)S(=O)(=O)c2ccc(N3CC[C@@H](O)C3)cc2O1 was read as SMARCA2 act -2.
O=C(NNC(=S)NC1CCCCC1)c1sc2ccccc2c1Cl was read as SMARCA2 act -1, HSF1 inhib 14, HSP90 refold inh 0, AI-2 QS modul 16, FXN GAA850 act 1 and PG9 binder -2.
`CC(=O)Nc1ccc(OS(=O)(=O)c2ccc(Cl)cc2)cc1` gave SMARCA2 act 0, HSF1 inhib -1, HSP90 refold inh -2, AI-2 QS modul 10, FXN GAA850 act 1 and PG9 binder 0.
`CC(C)C[C@H]1COc2cccc(N3CCOCC3)c2S(=O)(=O)N1` gave SMARCA2 act -4 and PG9 binder -2.
`O=C(N/N=C/c1ccccn1)c1ccc([N+](=O)[O-])cc1` gave SMARCA2 act -1, HSF1 inhib -81*, HSP90 refold inh -3, AI-2 QS modul 33, FXN GAA850 act -1 and PG9 binder 1.
Screening CN(C)c1ccc(/C=N/NC(=O)c2cccc(N3CCCC3=O)c2)cc1 returned SMARCA2 act 3, HSF1 inhib -82*, HSP90 refold inh 5, AI-2 QS modul 16, FXN GAA850 act 4 and PG9 binder -15.
CC(=O)NC(c1ccccc1)c1nc(-c2cccs2)cs1 (stereo unspecified) was read as SMARCA2 act -2, FXN GAA850 act 1 and PG9 binder 0.
`CCOC(=O)CNC(=O)CSc1nc(-c2ccc(OC)cc2)ns1` gave SMARCA2 act 0, HSF1 inhib -1, HSP90 refold inh -6, AI-2 QS modul 9, FXN GAA850 act 2 and PG9 binder 1.
`O=C(Nc1cccc(O)c1)c1cc(-c2ccco2)on1` gave SMARCA2 act 6, HSF1 inhib 13, HSP90 refold inh 17*, AI-2 QS modul 0, FXN GAA850 act 1 and PG9 binder 0.
CCN(CC)c1ccc2cc(-c3nnc(-c4ccccc4)o3)c(=O)oc2c1 was read as SMARCA2 act 6, HSF1 inhib -2, HSP90 refold inh 1, AI-2 QS modul 26, FXN GAA850 act 4 and PG9 binder -3.
For Nc1ccc2c(c1)OC1(CCCC1)O2 the results were SMARCA2 act -7, HSF1 inhib -89*, HSP90 refold inh 5, AI-2 QS modul 14, FXN GAA850 act -12 and PG9 binder -1.
For N#CCC[C@@H]1CC[C@]2(CCCN(C(=O)c3ccccc3)C2)O1 the results were SMARCA2 act 3.
NC(=O)C[N+]1(CC#CC(O)(c2ccccc2)c2ccccc2)CCCC1 was read as SMARCA2 act -4, HSF1 inhib -69*, HSP90 refold inh 4, AI-2 QS modul 21, FXN GAA850 act 0 and PG9 binder -1.
For COc1ccc(C(=O)Oc2ccc(/C=N/O)cc2)cc1 the results were SMARCA2 act 3, HSF1 inhib -64*, HSP90 refold inh -1, AI-2 QS modul 4, FXN GAA850 act 1 and PG9 binder 2.
For NNC(=O)CN1C(c2cccc(Cl)c2)=Nc2ccc(Br)cc2C1c1ccccc1 (stereo unspecified) the results were SMARCA2 act -4, HSF1 inhib -2, HSP90 refold inh 2, AI-2 QS modul 6, FXN GAA850 act 6 and PG9 binder 0.
`COC(=O)c1ccc(N2C(=O)CC(N3CCN(c4ccccc4)CC3)C2=O)cc1` (stereo unspecified) gave SMARCA2 act 0, HSP90 refold inh 3, AI-2 QS modul 8, FXN GAA850 act -1 and PG9 binder 1.
`CN(C)P(=O)(Nc1cccc2ccccc12)Nc1cccc2ccccc12` gave SMARCA2 act -2, FXN GAA850 act -5 and PG9 binder -1.
`COc1ccccc1NC(=O)Nc1cccc(C)n1` gave SMARCA2 act 1, HSF1 inhib -3, HSP90 refold inh -5, AI-2 QS modul 10, FXN GAA850 act 1 and PG9 binder -2.
`CC(C)C1Cc2c(C#N)c(N)n(C)c(=S)c2CO1` (stereo unspecified) gave SMARCA2 act 7, HSF1 inhib -52*, HSP90 refold inh 2, AI-2 QS modul 24, FXN GAA850 act 4 and PG9 binder -2.
For CC1C=Cc2ccccc2N1C(=O)c1ccccc1 (stereo unspecified) the results were SMARCA2 act 1, HSF1 inhib -63*, HSP90 refold inh 2, AI-2 QS modul 12, FXN GAA850 act 1 and PG9 binder 0.
`CC1=C(C(=O)OCc2ccccc2)C(c2ccccc2Cl)NC(=O)N1CCCC(=O)O` (stereo unspecified) gave SMARCA2 act 0, HSF1 inhib -5, HSP90 refold inh 2, AI-2 QS modul 11, FXN GAA850 act 2 and PG9 binder -1.
`COc1ccc(-c2nc3c(Br)c(N)c(Br)cc3o2)cc1` gave HSP90 refold inh -7 and FXN GAA850 act 7.
`O=C(O)c1ccccc1/C=N/NC(=O)C1CCCC1` gave SMARCA2 act 7.9*, HSF1 inhib -4, HSP90 refold inh -6, AI-2 QS modul 26, FXN GAA850 act 3 and PG9 binder 0.
Screening Cc1noc(C)c1CSc1ncnc2sc3c(c12)CCC3 returned HSF1 inhib -73*, HSP90 refold inh 1 and AI-2 QS modul 23.
`Cc1ccc(CNC(=O)c2ccc([N+](=O)[O-])o2)cc1` gave SMARCA2 act -2, HSF1 inhib 6, HSP90 refold inh 0, AI-2 QS modul 9, FXN GAA850 act -2 and PG9 binder 0.
For CCCC[C@@H](CNC)NC[C@H](Cc1ccc(O)cc1)NCCc1ccc(OCC)cc1 the results were SMARCA2 act 2, HSF1 inhib -80*, HSP90 refold inh -1, AI-2 QS modul 8, FXN GAA850 act -1 and PG9 binder -1.
Cn1c(=O)c2c(nc(SCCCC#N)n2Cc2c(F)cccc2Cl)n(C)c1=O was read as SMARCA2 act -2, HSF1 inhib 5, HSP90 refold inh 0, AI-2 QS modul 6, FXN GAA850 act 0 and PG9 binder 0.
Screening CCOc1cccc(/C=N\NC(=O)c2cnccn2)c1O returned SMARCA2 act -1.
`CS(=O)(=O)c1ccc(C(=O)OCC(=O)NC23CC4CC(CC(C4)C2)C3)cc1[N+](=O)[O-]` gave SMARCA2 act 3, HSF1 inhib 26, HSP90 refold inh 1, AI-2 QS modul 24, FXN GAA850 act 12* and PG9 binder -1.
